We go through seven compounds from PubChem BioAssay (NCATS).

The target of assay [1] is Lysosomal acid glucosylceramidase (Homo sapiens) (UniProt P04062). Nature of the assay: Glucocerebrosidase-p2 (AID 348; in the data active = potency below about 10 µM; note: potency is the fitted concentration of half-maximal effect). As to conditions: purified GBA, blue fluorogenic substrate, 40 min. An outline of the steps:
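Compounds titrated from 0.6 nM upwards against 0.2 nM enzyme in pH 5.9 citric acid/KH2PO4, taurocholate, tween-20; blue fluorogenic substrate 80 uM, 40 min room temperature, stopped and read Ex 365/Em 440 for AC50.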

Assay [2] in a line: AP1 Signaling Pathway (AID 357; active = well fitted curve in either direction with a large enough effect, not every such curve was filed as active;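 note: ME-180 reporter cells stimulated with EGF at its EC50 level; % is set by controls: 0 for no effect and ±100 for the full control effect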). The following applies: ME-180 AP-1-bla reporter, EGF-induced, beta-lactamase ratio, 5 h; at 7.69 µM (top of the series) unless noted. An outline of the steps: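 Modulation of EGF-driven AP-1 transcription was assessed with a beta-lactamase reporter in ME-180 cells. Compound and EC50 EGF were co-incubated 5 hours at 37 °C before 2.5-hour CCF4 loading at room temperature and dual-emission reading.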

The target of assay [3] is Cytochrome P450 1A2 (Homo sapiens) (UniProt P05177). Kind of assay: p450-cyp1a2 (AID 410). Note: potency is the fitted concentration of half-maximal effect. The following applies: recombinant CYP1A2, luciferin-ME demethylation, luminescence; series mostly up to 57 µM. An outline of the steps: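 Luminescent readout of luciferin formed from Luciferin-ME by human CYP1A2; data normalized against complete inhibition by 57 uM furafylline. Enzyme 20nM, substrate 100uM at Km, 100mM KPO4 buffer, 60 min reaction at room temperature.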
Cytochrome P450 1A2 (Homo sapiens), sequence (P05177 whole entry, looked up): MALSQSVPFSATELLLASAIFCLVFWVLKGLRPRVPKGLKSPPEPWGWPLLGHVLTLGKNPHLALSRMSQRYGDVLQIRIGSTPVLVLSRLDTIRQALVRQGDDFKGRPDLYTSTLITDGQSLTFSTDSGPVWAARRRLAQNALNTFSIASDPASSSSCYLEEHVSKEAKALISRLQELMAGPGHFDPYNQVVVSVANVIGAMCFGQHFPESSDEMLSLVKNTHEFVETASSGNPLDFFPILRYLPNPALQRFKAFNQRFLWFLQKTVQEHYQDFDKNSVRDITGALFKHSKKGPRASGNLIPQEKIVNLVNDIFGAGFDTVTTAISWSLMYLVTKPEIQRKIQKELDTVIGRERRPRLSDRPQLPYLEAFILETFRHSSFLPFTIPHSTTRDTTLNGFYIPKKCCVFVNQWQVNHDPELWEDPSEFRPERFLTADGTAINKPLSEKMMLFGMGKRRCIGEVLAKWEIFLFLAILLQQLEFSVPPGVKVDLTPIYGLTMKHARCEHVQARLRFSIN

Assay [4] in a line: Stat Signaling Pathway (AID 446; active = well fitted curve in either direction with a large enough effect, not every such curve was filed as active;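 note: ME-180 cervical cancer cells given 40 pM IL-6 alongside compound; SIE-controlled beta-lactamase reporter measured as 460/530 nm FRET emission ratio; % is set by controls: 0 for no effect and ±100 for the full control effect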). The following applies: ME-180 SIE beta-lactamase reporter, IL-6 stimulated, 5 h; at 7.69 µM (top of the series) unless noted. An outline of the steps: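 ME-180 cells carrying a SIE-driven beta-lactamase reporter are stimulated with 40 pM IL-6 for 5 h at 37C in the presence of compound. The 460/530 nm FRET substrate ratio is read after 2.5 h at RT. Data are normalised to 300 pM IL-6 and to 125 nM JAK inhibitor controls.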

The target in assay [5] is Glucocorticoid receptor (Homo sapiens) (UniProt P04150). Kind of assay: GR-GFP Redistribution (AID 450;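 active = compounds whose dose series gives a full or clear partial fitted curve of increased nuclear translocation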; note: potency is the fitted concentration of half-maximal effect). As to conditions: U2OS GR-GFP nuclear translocation, laser cytometry, 2 h.
Glucocorticoid receptor (Homo sapiens), sequence (P04150 whole entry, looked up, the tested form may be a part): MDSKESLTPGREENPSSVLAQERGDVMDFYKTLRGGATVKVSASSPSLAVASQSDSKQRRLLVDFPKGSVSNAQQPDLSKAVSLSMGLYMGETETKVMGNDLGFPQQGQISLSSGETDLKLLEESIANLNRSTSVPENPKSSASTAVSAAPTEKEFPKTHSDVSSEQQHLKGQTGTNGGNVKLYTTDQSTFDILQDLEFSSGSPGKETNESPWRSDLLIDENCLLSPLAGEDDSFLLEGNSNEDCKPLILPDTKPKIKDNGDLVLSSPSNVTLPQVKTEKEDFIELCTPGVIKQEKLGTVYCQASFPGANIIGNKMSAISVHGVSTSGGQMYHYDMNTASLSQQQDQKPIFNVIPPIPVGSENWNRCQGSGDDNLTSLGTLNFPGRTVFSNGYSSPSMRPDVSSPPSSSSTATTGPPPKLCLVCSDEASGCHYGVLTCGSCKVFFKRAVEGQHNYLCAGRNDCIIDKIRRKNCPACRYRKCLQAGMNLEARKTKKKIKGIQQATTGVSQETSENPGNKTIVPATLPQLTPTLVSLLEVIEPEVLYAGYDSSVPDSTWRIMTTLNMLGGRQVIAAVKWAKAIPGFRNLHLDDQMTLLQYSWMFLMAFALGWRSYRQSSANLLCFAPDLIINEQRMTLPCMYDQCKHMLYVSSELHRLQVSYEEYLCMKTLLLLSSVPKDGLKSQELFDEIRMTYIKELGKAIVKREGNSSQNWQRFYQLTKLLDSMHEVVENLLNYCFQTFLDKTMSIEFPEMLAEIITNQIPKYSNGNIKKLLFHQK
The target is the same in assay [6]. Kind of assay: GR-EFC Redistribution (AID 451). Note: potency is the fitted concentration of half-maximal effect. The following applies: CHO-K1 GR-EFC translocation, beta-gal luminescence, 2 h. An outline of the steps: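 CHO-K1 cells stably expressing nuclear-localized β-gal enzyme acceptor and GR fused C-terminally to the enzyme donor fragment; ligand-driven nuclear translocation restores β-gal by complementation. Compounds titrated up to 46 uM final, 2 h at 37 °C; luminescence read.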

Assay [7] deals with Mitogen-activated protein kinase 10 (Mus musculus) (UniProt Q61831). Kind of assay: JNK3 AlphaScreen Assay (AID 530; active = well fitted curve in either direction with a large enough effect, not every such curve was filed as active;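 note: kinase came from lysate of stimulated human HepG2 cells; signal reports phosphorylation of biotinylated GST-cJun 1-79 at Ser73 with 10 µM ATP; % is set by controls: 0 for no effect and ±100 for the full control effect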). The following applies: JNK3 lysate, c-Jun phosphorylation; series mostly up to 57.1 µM. An outline of the steps:
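Inhibitors reduce antibody binding to phosphorylated biotin-cJun, lowering AlphaScreen luminescence. Lysates from HepG2 cells pre-activated by IL-1beta plus TNF-alpha supplied JNK3; compounds were titrated.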
(In general: Alpha assays give light when donor and acceptor beads are brought close together.)

Assay [8] addresses 3',5'-cyclic-AMP phosphodiesterase 4B (Homo sapiens) (UniProt Q07343). Nature of the assay: qHTS Assay for Inhibitors of PDE-IV (AID 607; active = well fitted activation curve with a large enough effect in the main read-out, with a control signal flat, not every such curve was filed as active; note: % of control where 0% means no effect). As to conditions: HEK293 ACTOne CNG channel cells, membrane potential fluorescence; series mostly up to 22.9 µM. An outline of the steps: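 HEK293 ACTOne cells with CNG channel (1000/well), endogenous PDE4; membrane potential dye, compounds up to 22.9 uM final. Fluorescence Ex 535/Em 590; RO 20-1724 (100 uM final) as reference.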
In general terms: In qHTS, concentration-response curves come from the screen itself.

Assay [9] has as its target Cytochrome P450 3A4 (Homo sapiens) (UniProt P08684). Nature of the assay: qHTS Assay for Activators of Cytochrome P450 3A4 (AID 885; active = well fitted curve in the direction sought with a large enough effect; an effect the other way counts as inactive or inconclusive; note: nearly all actives have a fitted effect of over 65% in size). As to conditions: recombinant CYP3A4, Luciferin-PPXE luminescence, 60 min; series mostly up to 57.1 µM. An outline of the steps:
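Human CYP3A4 (20 nM) with Luciferin-PPXE at 25 uM (its KM) in 200 mM KPO4; 10 min compound preincubation, then NADPH regeneration and 60 min reaction at RT. Luciferin read by luminescence; normalized to 57 uM ketoconazole full inhibition.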

Assay [10] is described as follows: Confirmation and Secondary Assay for Modulators of Hemoglobin Beta Chain Splicing at IVS2 654 locus (AID 910; active = well fitted curve in the direction sought with a large enough effect; an effect the other way counts as inactive or inconclusive;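 note: per-well total GFP intensity by laser scanning cytometry after 2-day treatment; % of control where 0% means no effect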). The following applies: HeLa EGFP-654 splicing reporter, GFP fluorescence, 48 h; series mostly up to 38.3 µM. An outline of the steps: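 HeLa cells stably carrying EGFP interrupted by mutant beta-globin IVS2-654 intron (CMV-driven) were treated with compound for 2 days at 37C; corrected splicing was scored as total peak GFP intensity per well (488 nm excitation, 500-520 nm emission).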

A short description of assay [11]: Confirmation and Secondary Assay for Modulators of Hemoglobin Beta Chain Splicing at IVS2 705 locus (AID 930; active = well fitted curve in the direction sought with a large enough effect; an effect the other way counts as inactive or inconclusive;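 note: HeLa cells stably expressing the EGFP-705 splicing reporter; % of control where 0% means no effect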). As to conditions: HeLa EGFP-705 splicing reporter, GFP fluorescence, 48 h; series mostly up to 38.3 µM. An outline of the steps:
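Restored EGFP fluorescence after 2-day compound exposure reports splicing correction in IVS2-705 EGFP reporter HeLa cells; positive control was 500 nM splice-blocking PNA oligo. Signal measured as well total peak GFP intensity (488 nm excitation).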

The nature of assay [12]: qHTS Assay for Lipid Storage Modulators (AID 1519). As to conditions: Drosophila S3 cells, BODIPY lipid droplet/cell ratio, laser cytometry, cells loaded with oleic acid; for activity change, negative = inhibition: at 57.5 µM (top of the series). An outline of the steps:
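Cells seeded at 5,000 per well were treated with compounds over a concentration series and loaded with oleic acid (400 uM, as added). Lipid droplet fluorescence (488 nm excitation, 500-530 nm channel) was read by laser-scanning cytometry and normalized to 20 uM Triacsin C.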

Assay [13] deals with Ubiquitin carboxyl-terminal hydrolase 1 (Homo sapiens) (UniProt O94782). Nature of the assay: Inhibitors of USP1/UAF1: Pilot qHTS (AID 504865; active = well fitted curve in the direction sought with a large enough effect; an effect the other way counts as inactive or inconclusive;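 note: rhodamine fluorescence freed from ubiquitin-rhodamine substrate followed over time; top concentration of the series differs between compounds; % is set by controls: 0 for no effect and ±100 for the full control effect; nearly all actives have a fitted effect of over 35% in size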). The following applies: purified USP1/UAF1, Ub-rhodamine cleavage fluorescence; series mostly up to 54.9 µM. An outline of the steps:
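USP1/UAF1 complex (1nM) preincubated with compound 15 min at room temperature, then Ub-Rho substrate (150nM final) added. Fluorescence read kinetically at 480/540 nm, 6 reads every 60 seconds. Buffer: 50mM HEPES pH 7.8, 0.5mM EDTA, 0.1 mg/ml BSA, 1mM TCEP, 0.01% Tween-20.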

The nature of assay [14]: Primary qHTS for small molecule stabilizers of the endoplasmic reticulum resident proteome: Secreted ER Calcium Modulated Protein (SERCaMP) assay (AID 1508630; active = well fitted curve in the direction sought with a large enough effect; an effect the other way counts as inactive or inconclusive; note: % is set by controls: 0 for no effect and ±100 for the full control effect). As to conditions: SH-SY5Y GLuc-SERCaMP (Gaussia luciferase released on ER calcium loss) secretion, thapsigargin, luminescence; series mostly up to 38.4 µM. An outline of the steps: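 GLuc-SERCaMP-expressing SH-SY5Y cells, pretreated 16 h with compound, are challenged with thapsigargin to empty ER calcium stores; after 4 h, coelenterazine is added directly to the medium and luminescence is imaged.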

The target in assay [15] is Cytochrome P450 2C9 (Homo sapiens) (UniProt P11712). Kind of assay: qHTS Assay for Inhibitors and Substrates of Cytochrome P450 2C9 (AID 883; active = well fitted curve in the direction sought with a large enough effect; an effect the other way counts as inactive or inconclusive; note: potency is the fitted concentration of half-maximal effect; nearly all actives have a fitted effect of over 60% in size). As to conditions: recombinant CYP2C9, luciferin-H luminescence, 60 min; series mostly up to 57.1 µM. An outline of the steps:
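Human CYP2C9 (10nM) hydroxylated Luciferin-H (100uM, at its KM) to luciferin in 25mM KPO4. Compound was preincubated 10 min at 37C, then NADPH regeneration started a 60 min reaction at 37C. Luminescence was read after detection reagent, normalized to 57uM sulphaphenazole.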

For assay [16], the target named is Cytochrome P450 2D6 (Homo sapiens) (UniProt P10635). Kind of assay: qHTS Assay for Inhibitors and Substrates of Cytochrome P450 2D6 (AID 891; active = well fitted curve in the direction sought with a large enough effect; an effect the other way counts as inactive or inconclusive; note: potency is the fitted concentration of half-maximal effect; nearly all actives have a fitted effect of over 60% in size). As to conditions: recombinant CYP2D6, luciferin-ME EGE luminescence; series mostly up to 57.1 µM. An outline of the steps: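 Human CYP2D6 (5 nM) with 30 uM Luciferin-ME EGE (at Km) in 100 mM KPO4, compound preincubated 10 min, then NADPH regeneration system for 60 min at room temperature. Luciferin read by luminescence; normalized to 1.43 uM quinidine.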
Cytochrome P450 2D6 (Homo sapiens), sequence (P10635 whole entry, looked up): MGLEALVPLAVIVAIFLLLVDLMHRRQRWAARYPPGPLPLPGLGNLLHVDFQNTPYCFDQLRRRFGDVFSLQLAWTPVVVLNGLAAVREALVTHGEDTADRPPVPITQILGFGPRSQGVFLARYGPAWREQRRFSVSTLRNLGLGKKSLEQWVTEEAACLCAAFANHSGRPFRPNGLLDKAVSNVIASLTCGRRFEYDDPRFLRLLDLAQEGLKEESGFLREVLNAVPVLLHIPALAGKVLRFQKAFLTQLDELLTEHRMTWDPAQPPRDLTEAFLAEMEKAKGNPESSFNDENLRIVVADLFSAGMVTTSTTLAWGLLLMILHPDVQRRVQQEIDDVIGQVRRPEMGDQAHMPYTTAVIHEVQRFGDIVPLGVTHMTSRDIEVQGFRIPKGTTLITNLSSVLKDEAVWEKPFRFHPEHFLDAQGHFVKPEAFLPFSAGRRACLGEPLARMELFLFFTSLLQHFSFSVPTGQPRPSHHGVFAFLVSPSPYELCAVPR

Setting [17] is: measured here: cell count channel max response.
[18] abbreviates: measured here: lipid channel max response.

Inconclusive results are not listed. Activity calls are given as the source filed them. Unless noted, calls come from the whole dose curve. A value given as a limit tells only on which side of the number the result lay.

3',5'-cyclic-AMP phosphodiesterase 4B (Homo sapiens), sequence (Q07343 whole entry, looked up): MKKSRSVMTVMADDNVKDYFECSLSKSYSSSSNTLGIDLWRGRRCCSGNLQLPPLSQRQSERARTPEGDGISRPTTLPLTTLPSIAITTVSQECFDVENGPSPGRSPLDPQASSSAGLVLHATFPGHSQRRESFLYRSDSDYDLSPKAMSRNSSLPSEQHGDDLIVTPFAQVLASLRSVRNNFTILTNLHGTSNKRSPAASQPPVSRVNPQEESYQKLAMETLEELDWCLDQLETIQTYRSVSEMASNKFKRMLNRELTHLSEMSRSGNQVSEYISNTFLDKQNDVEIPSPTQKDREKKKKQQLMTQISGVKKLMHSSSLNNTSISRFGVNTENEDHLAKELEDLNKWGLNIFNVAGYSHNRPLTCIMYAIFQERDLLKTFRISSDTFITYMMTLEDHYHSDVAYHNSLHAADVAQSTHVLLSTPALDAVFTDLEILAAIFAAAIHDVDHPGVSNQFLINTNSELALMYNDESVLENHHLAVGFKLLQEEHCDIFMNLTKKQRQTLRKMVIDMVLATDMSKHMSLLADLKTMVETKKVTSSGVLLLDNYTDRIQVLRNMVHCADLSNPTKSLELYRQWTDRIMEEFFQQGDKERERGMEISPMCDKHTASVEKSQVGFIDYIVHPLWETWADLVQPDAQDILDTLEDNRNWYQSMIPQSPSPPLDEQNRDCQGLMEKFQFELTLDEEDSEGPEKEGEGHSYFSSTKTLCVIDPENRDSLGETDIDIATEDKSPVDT
Lysosomal acid glucosylceramidase (Homo sapiens), sequence (P04062 whole entry, looked up): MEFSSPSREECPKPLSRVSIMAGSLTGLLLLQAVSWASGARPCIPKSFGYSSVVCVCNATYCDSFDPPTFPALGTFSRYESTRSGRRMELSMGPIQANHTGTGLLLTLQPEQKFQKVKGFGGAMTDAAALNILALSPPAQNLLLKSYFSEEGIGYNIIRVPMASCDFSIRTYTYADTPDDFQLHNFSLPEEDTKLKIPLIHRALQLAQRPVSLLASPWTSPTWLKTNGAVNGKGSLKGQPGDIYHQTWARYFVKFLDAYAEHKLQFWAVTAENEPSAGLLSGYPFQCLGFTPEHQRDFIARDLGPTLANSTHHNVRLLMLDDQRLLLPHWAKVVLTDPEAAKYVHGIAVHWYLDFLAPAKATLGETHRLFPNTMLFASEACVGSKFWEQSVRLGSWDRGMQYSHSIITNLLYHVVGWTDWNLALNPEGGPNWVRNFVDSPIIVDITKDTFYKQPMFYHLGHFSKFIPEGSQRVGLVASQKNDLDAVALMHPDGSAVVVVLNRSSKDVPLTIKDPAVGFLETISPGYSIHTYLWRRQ
Cytochrome P450 3A4 (Homo sapiens), sequence (P08684 whole entry, looked up): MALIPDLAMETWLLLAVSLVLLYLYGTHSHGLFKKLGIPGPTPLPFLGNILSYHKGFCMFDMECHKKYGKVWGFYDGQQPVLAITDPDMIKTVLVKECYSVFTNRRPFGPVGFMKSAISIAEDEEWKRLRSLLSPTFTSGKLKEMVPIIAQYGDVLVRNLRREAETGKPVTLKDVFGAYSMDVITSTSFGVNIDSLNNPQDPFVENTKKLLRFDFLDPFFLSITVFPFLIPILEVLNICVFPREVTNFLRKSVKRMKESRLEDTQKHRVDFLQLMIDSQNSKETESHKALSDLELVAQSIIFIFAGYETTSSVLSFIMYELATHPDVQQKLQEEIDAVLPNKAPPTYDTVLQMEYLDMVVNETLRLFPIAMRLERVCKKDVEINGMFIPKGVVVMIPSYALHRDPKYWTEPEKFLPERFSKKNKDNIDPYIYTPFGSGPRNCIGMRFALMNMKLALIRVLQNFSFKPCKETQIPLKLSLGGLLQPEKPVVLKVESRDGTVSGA
Cytochrome P450 2C9 (Homo sapiens), sequence (P11712 whole entry, looked up): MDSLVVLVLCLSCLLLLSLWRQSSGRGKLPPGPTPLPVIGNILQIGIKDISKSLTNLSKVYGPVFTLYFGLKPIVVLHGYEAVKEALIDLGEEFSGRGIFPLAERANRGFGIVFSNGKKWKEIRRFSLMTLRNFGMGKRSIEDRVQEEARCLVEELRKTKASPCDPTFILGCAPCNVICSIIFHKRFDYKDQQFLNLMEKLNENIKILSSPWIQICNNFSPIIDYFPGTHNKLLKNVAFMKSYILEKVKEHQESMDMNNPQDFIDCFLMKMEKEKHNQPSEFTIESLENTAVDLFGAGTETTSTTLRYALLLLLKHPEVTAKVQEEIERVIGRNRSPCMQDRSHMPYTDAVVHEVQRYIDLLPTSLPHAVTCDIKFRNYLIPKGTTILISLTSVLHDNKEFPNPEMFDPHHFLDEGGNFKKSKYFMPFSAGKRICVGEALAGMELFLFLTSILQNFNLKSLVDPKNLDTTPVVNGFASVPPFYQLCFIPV
Ubiquitin carboxyl-terminal hydrolase 1 (Homo sapiens), sequence (O94782 whole entry, looked up): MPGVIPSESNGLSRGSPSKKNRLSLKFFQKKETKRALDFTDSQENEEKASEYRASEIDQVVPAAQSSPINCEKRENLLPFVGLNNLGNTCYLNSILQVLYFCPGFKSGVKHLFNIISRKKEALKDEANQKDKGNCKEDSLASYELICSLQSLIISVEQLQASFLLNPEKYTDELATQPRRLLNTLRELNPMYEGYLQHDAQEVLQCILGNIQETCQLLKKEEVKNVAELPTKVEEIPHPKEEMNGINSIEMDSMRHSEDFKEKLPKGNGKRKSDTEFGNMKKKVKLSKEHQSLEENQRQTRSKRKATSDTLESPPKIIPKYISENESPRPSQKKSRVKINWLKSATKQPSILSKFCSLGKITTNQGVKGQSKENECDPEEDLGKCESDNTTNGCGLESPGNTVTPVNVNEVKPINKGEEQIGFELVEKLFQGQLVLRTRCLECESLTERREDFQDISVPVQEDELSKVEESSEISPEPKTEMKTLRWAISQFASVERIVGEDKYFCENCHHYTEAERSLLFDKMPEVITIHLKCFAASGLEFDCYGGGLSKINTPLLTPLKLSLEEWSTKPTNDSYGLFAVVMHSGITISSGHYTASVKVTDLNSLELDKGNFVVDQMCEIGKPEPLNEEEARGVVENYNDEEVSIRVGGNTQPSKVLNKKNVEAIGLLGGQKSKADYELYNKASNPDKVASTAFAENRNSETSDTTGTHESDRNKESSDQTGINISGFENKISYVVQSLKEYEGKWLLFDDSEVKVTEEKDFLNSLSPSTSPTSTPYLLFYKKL

For the compound `CN(C)Cc1ccccc1-c1cncnc1NC1CC1`, the Potency in assay [1] is > 11.4 µM (inactive); in [3] it was 15.8 µM (active); in [5], > 46 µM (inactive); in assay [6], > 46 µM (inactive). Moreover, the activity change, negative = inhibition was -1.86% (inactive) in assay [2] and 6.51% (inactive) in assay [12]. Further, the activity, negative = inhibition in [4] is 2.98% (inactive). The Potency entry in [7], in assay [8], in [9], in [10] and in assay [13] was “inactive” throughout. For the same compound, the compound was called inactive in assay [11] and in assay [14]. Moreover, the max response is 18.3% in [12] (setting [17]) and 22.5% in assay [12] (setting [18]).
With `CN1CCCC2(CCN(S(=O)(=O)c3ccccc3)CC2)C1`, the Potency in [1] was > 11.4 µM (inactive); in assay [3], 20 µM (active); in assay [6], > 46 µM (inactive). Moreover, the activity change, negative = inhibition in [2] is 17.6% (inactive); in assay [12] it was 2.33% (inactive). The activity, negative = inhibition in assay [4] is -3% (inactive). Also, the Potency entry in assay [7] and in assay [8] was “inactive” throughout. The max response was 19.8% in assay [12] (setting [17]) and 25% in [12] (setting [18]). Moreover, the result in assay [14] was inactive.
On to `O=C(c1ccncc1)N1CCC2(CCCN(C(c3ccccc3)c3ccccc3)C2)CC1`, for which the Potency in assay [1] was > 11.4 µM (inactive); in assay [3] it was 0.2 µM (active); in [6], > 46 µM (inactive); in assay [15], 5.01 µM (active); in assay [16] it was 0.0398 µM (active). The activity change, negative = inhibition in [2] was 22.9% (inactive); in [12], 2.92% (inactive). The activity, negative = inhibition in [4] is 11.1% (inactive). Besides, the Potency result in assay [7], in assay [8] and in assay [9] was “inactive” each time. The max response in [12] (setting [17]) worked out at 12.6%; in assay [12] (setting [18]) it was 17.9%. The outcome in [14] was inactive.
For the compound `O=C(c1cccc(F)c1)N1CCC2(CCCN(Cc3ccccc3)C2)CC1`, the Potency in assay [1] was > 11.4 µM (inactive); in assay [6], > 46 µM (inactive). The activity change, negative = inhibition is 1.11% (inactive) in [2] and -8.15% (inactive) in assay [12]. For the same compound, the Potency result in [3], in [7] and in assay [8] was “inactive” each time. Further, the activity, negative = inhibition in assay [4] is -5.98% (inactive). The max response in assay [12] (setting [17]) was 20.2%; in [12] (setting [18]) it was 12%. Further, the result in assay [14] was inactive.
Take `COCC(=O)N1CCC2(CC1)CCN(c1cccc(-c3ccccc3)c1)CC2`: the Potency in assay [1] was > 11.4 µM (inactive); in [3] it was 5.01 µM (active); in assay [6] it was > 46 µM (inactive). Moreover, the figures for the activity change, negative = inhibition in assay [2] and in assay [12] were -4.83% (inactive) and -0.758% (inactive), respectively. In assay [4], the activity, negative = inhibition was -8.32% (inactive). The Potency result in [7] and in [8] was “inactive” in each case. Moreover, the max response is -9.9% in assay [12] (setting [17]) and -7.13% in [12] (setting [18]). Further, in assay [14], the result was inactive.
As for `COc1ccc(C(=O)N2CCC3(CCN(Cc4ccccc4OC)CC3)CC2)cc1`, the Potency is > 11.4 µM (inactive) in assay [1] and > 46 µM (inactive) in assay [6]. Further, the activity change, negative = inhibition is -0.655% (inactive) in [2] and 2.01% (inactive) in assay [12]. The Potency result in assay [3], in assay [7] and in assay [8] was “inactive” in each case. Also, the activity, negative = inhibition in assay [4] was -4.81% (inactive). Further, the max response in [12] (setting [17]) was determined as 10.3%; in [12] (setting [18]), 16.6%. Also, in assay [14], the result was inactive.
For `CC(C)CN1CCC2(CC1)CCN(S(=O)(=O)c1ccccc1)CC2`, the Potency in assay [1] was > 11.4 µM (inactive); in assay [6], > 46 µM (inactive). Further, the results for the activity change, negative = inhibition in assay [2] and in [12] were -4.17% (inactive) and 2.93% (inactive), respectively. In addition, the Potency result in assay [3], in assay [7] and in [8] was “inactive” each time. Also, the activity, negative = inhibition in assay [4] was -1.58% (inactive). The max response was -0.0585% in assay [12] (setting [17]) and 3.86% in assay [12] (setting [18]). Besides, the outcome in assay [14] was inactive.
